Compounds with a hit are over-represented: about 3.5% of the library has one in this group of screens.
MITF inh – human MITF inhibition, primary screen | O75030 | AlphaScreen MITF homodimerization, bead proximity signal | inhibition, % at 2.6 µM | 650,000 compounds, 0.91% hits; in the data active = inhibition above about 50%;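 also: 0% = vehicle wells with protein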
GPR151 activ – activates the human receptor GPR151. 650,000 compounds, 1% hits. Q8TDV0. PathHunter beta-arrestin GPR151 cells, luminescence. AID 1508602. activation, % at 11.2 µM; in the data active = activation above about 4.9%;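 also: 0% = median of compound wells and 100% = cells with positive control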
TEAD-YAP inh – TEAD-YAP interaction inhibition; HEK-TIYL cells, TEAD-Gal4/YAP UAS-luciferase luminescence; 640,000 compounds, 1.4% hits; inhibition, % at 9.12 µM; in the data active = inhibition above about 32%;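 also: 0% = median of test compound wells and 100% = reference inhibitor wells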
FBW7 act – human FBW7 E3 ligase activation, primary screen | AID 1259310 | Q969H0 | 650,000 compounds, 0.13% hits | AlphaScreen FBW7–phospho-cyclin E peptide binding, activator screen | normalized activity (activation), % at 26.1 µM; in the data active = normalized activity above about 1.9%;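 also: purified mutant Fbw7 with reduced substrate affinity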
GPR151 confirm – confirmation of human GPR151 activators | 6,700 tested, under 10 active | GPR151 PathHunter beta-arrestin cells, luminescence, 90 min; % of EA-reagent control over plate median | shares compounds with GPR151 activ | activation, % at 11.2 µM;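 active = mean percent activation across replicates above the confirmation screen cutoff of 4.91%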
GPR119 ag – activates human GPR119 in a GPR151 counter-screen; shares compounds with GPR151 activ; GPR119 PathHunter beta-arrestin cells, luminescence, 90 min; 0 = compound-well median, 100 = enzyme-acceptor control; activation, % at 11.2 µM; 6,700 compounds, 0.3% hits;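 active = mean percent activation in the counterscreen above 29.09%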;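 also: counterscreen on off-target GPR119 to flag nonselective hits from the GPR151 activator screen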
Active calls of the source: *; . = not tested or not shown.

SMILES	MITF inh	GPR151 activ	TEAD-YAP inh	FBW7 act	GPR151 confirm	GPR119 ag
OCc1cccc(-c2cnc(Nc3ccc(N4CCOCC4)cc3)c3nccn23)c1	12	-1	-11	0	.	.
CCOC(=O)c1c(N2C(N)=C(C#N)C(c3ccsc3)C3=C2CC(C)(C)CC3=O)sc2c1CCCC2 (stereo not drawn)	-5	-2	-6	0	.	.
CCNc1nc(Nc2ccc3c(c2)OCO3)c2[nH]cnc2n1	-2	-1	1	0	.	.
CSc1nc2ccc(NC(=O)Cn3cnc4ccccc4c3=O)cc2s1	7	5.9*	7	0	2	3
COc1ccc(CCNc2nc(NC3CCN(Cc4ccccc4)CC3)nc3cc(OC)c(OC)cc23)cc1	1	8.0*	-3	0	0	11
O=c1c2ccccc2ncn1CCCOc1ccccc1[N+](=O)[O-]	1	4.9*	-85	0	1	-2
CC(=O)N1CCC(c2[nH]ncc2-c2cc(C)no2)CC1	-17	1	-7	0	.	.
CCN(CC)CCn1c(=S)[nH]c2cc(C(=O)N3CCCC(C)C3)ccc2c1=O (stereo not drawn)	-4	0	-5	0	.	.
CC(C(=O)Nc1ccc(F)c(F)c1)N1C(=O)c2ccccc2C1=O (stereo not drawn)	-4	-3	-4	0	.	.
N#C/C(=C/c1cn(CC(=O)O)c2ccccc12)C(=O)Nc1ccc(Cl)cc1	3	8.5*	11	0	-1	-5
CCOC(=O)c1[nH]c(C)c(C(=O)OCc2nc3ccc(Cl)cc3n2CCO)c1C	-2	6.3*	56*	0	1	-2
Cc1nc(NCCNC(=O)/C=C/c2ccccc2)cc(N(C)C)n1	8	0	-2	0	.	.
COc1cccc(CN2CCNC(=O)C2CC(=O)N(C)Cc2nc(C)cs2)c1OC (stereo not drawn)	-13	5.7*	-3	0	-1	-17
Cn1c(=O)cc(N2CCCCC2)n(Cc2ccc(F)cc2F)c1=O	-6	5.7*	-10	0	-2	-8
Cc1ccc(C(C)C)c(OCC(=O)NNC(=O)COc2ccc(Br)cc2)c1	-2	2	-2	1	.	.
c1ccc(OCCNc2nc(Nc3ccc(N4CCOCC4)cc3)nc3c2ncn3-c2ccsc2)cc1	17	-2	-1	0	.	.
Cc1ccccc1N(CC(=O)NC(C)(C)C)C(=O)CCC(=O)Nc1nccs1	8	5.7*	0	0	-1	-12
COc1ccc2oc(-c3ccccc3)c(C(=O)Nc3nccs3)c2c1	-11	6.2*	4	0	0	-7
COc1cc(OC)c(NC(=O)Nc2noc3c2COc2ccccc2-3)cc1Cl	3	5.2*	7	0	1	-1
Cc1nnc(SCC(=O)N2CCN(c3ccccc3)CC2)s1	10	6.4*	1	0	1	10
CC(C)NC(=O)CSc1nnc(-c2cccnc2)n1CCc1ccccc1	6	9.5*	4	0	2	13
COc1cccc(N2C(=O)NC(=O)/C(=C/c3cccc(OC)c3OC)C2=O)c1	15	-1	4	0	.	.
O=C(N/N=C/c1ccncc1)c1cc2ccccc2cc1O	10	5.0*	3	0	-2	-13
COc1ccc(N2C(=O)/C(=C/c3cccs3)C(=O)NC2=S)c(OC)c1	8	5.2*	8	0	0	2
Cc1ccc(-n2nc(C)cc2/N=C/N(C)C)cc1	9	5.4*	3	0	0	0
Cc1oc2cc(O)ccc2c(=O)c1-c1ccc2c(c1)OCCO2	10	-1	-13	0	.	.
O=C(NC(=S)Nc1ccc(-c2nc3ccccc3o2)cc1)c1cncc(Br)c1	4	6.1*	-15	0	0	15
O=C(c1cccs1)N1CCN2C(=O)[C@@H]3C[C@@H](O)CN3C(=O)[C@H]2C1	8	-1	0	0	.	.
